Assay results reported in PubChem BioAssay AID1159580 (chemical genetic matrix, 2015).
Screen size: about 5,500 compounds; about 2,000 (36%) were called active. Another 18% or so got no clear call; they are omitted. Rule as the data show it: active = normalized growth mostly below about 0.91 (no sharp cut-off); inconclusive = no clear call, values can overlap the other calls; inactive = mostly above about 0.92. This is one part of the list.

Experiment: chemical genetic growth profiling, strain panel (AID 1159580);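 also: tested at 20 µM; growth read once vehicle control cultures reached saturation at 30 °C; 1 = growth at the plate median or of vehicle wells; lower values mean less growth of the strain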
Conditions: S. cerevisiae deletion strains, growth OD

Measured: normalized growth

COc1cc(-c2oc3cc(O)ccc3c(=O)c2O)ccc1O
active: locus YAL021C, strain ccr4, hits give low values 0.743 | locus YAL026C, strain drs2, hits give low values 0.873 | locus YBR023C, strain chs3, hits give low values 0.861 | locus YBR231C, strain swc5, hits give low values 0.826 | locus YBR279W, strain paf1, hits give low values 0.853 | locus YDR069C, strain doa4, hits give low values 0.774 | locus YDR137W, strain rgp1, hits give low values 0.763 | locus YDR195W, strain ref2 1.18 [resistant] | locus YDR334W, strain swr1, hits give low values 0.887 | locus YER015W, strain faa2, hits give low values 0.859 | locus YGL173C, strain kem1, hits give low values 0.86 | locus YGL253W, strain hxk2, hits give low values 0.833 | locus YHR013C, strain ard1, hits give low values 0.814 | locus YHR027C, strain rpn1, hits give low values 0.788 | locus YHR142W, strain chs7, hits give low values 0.827 | locus YJL164C, strain tpk1, hits give low values 0.829 | locus YJL166W, strain qcr8, hits give low values 0.895 | locus YJL187C, strain SWE1, hits give low values 0.885 | locus YLR027C, strain aat2, hits give low values 0.902 | locus YLR221C, strain rsa3, hits give low values 0.899 | locus YLR262C, strain YPT6 (second series), hits give low values 0.748 | locus YLR357W, strain rsc2, hits give low values 0.8 | locus YMR058W, strain fet3, hits give low values 0.306 | locus YMR231W, strain pep5, hits give low values 0.906 | locus YNL209W, strain ssb2, hits give low values 0.647 | locus YOR070C, strain gyp1, hits give low values 0.873 | locus YOR083W, strain WHI5, hits give low values 0.85 | locus YOR106W, strain vam3, hits give low values 0.567 | locus YOR270C, strain vph1, hits give low values 0.542 | locus YPL051W, strain arl3, hits give low values 0.744
inactive: locus YAL030W, strain snc1, hits give low values 0.977 | locus YBL061C, strain skt5, hits give low values 0.926 | locus YBR009C, strain hhf1, hits give low values 0.925 | locus YBR171W, strain sec66, hits give low values 1 | locus YCL011C, strain gbp2, hits give low values 0.942 | locus YCL016C, strain dcc1, hits give low values 0.961 | locus YCL061C, strain MRC1, hits give low values 0.993 | locus YCL069W, strain vba3, hits give low values 0.987 | locus YCR088W, strain abp1, hits give low values 1.02 | locus YDL005C, strain med2, hits give low values 1.03 | locus YDL040C, strain nat1, hits give low values 1.01 | locus YDR001C, strain nth1, hits give low values 1.02 | locus YDR159W, strain sac3, hits give low values 1.06 | locus YDR297W, strain sur2, hits give low values 0.958 | locus YDR335W, strain msn5, hits give low values 0.971 | locus YDR392W, strain spt3, hits give low values 0.868 | locus YEL003W, strain gim4, hits give low values 0.961 | locus YEL037C, strain rad23, hits give low values 0.972 | locus YEL061C, strain CIN8 (second series), hits give low values 1 | locus YER016W, strain bim1, hits give low values 0.986 | locus YER111C, strain swi4, hits give low values 0.979 | locus YER155C, strain BEM2 (second series), hits give low values 0.977 | locus YFR010W, strain ubp6, hits give low values 0.906 | locus YGL167C, strain pmr1, hits give low values 0.995 | locus YGL227W, strain vid30, hits give low values 1.04 | locus YGL240W, strain doc1, hits give low values 1.04 | locus YJL092W, strain hpr5, hits give low values 1.01 | locus YJL095W, strain BCK1 (second series), hits give low values 0.967 | locus YJL115W, strain asf1, hits give low values 1.01 | locus YJL129C, strain trk1, hits give low values 0.911 | locus YJL154C, strain vps35, hits give low values 1 | locus YKL160W, strain elf1, hits give low values 0.912 | locus YKR026C, strain gcn3, hits give low values 1.02 | locus YKR091W, strain srl3, hits give low values 1 | locus YLL001W, strain dnm1, hits give low values 0.959 | locus YLL026W, hits give low values 0.954 | locus YLL041C, strain sdh2, hits give low values 0.994 | locus YLR258W, strain gsy2, hits give low values 0.935 | locus YLR320W, strain mms22, hits give low values 0.9 | locus YLR342W, strain FKS1, hits give low values 0.966 | locus YLR370C, strain arc18, hits give low values 0.96 | locus YLR384C, strain iki3, hits give low values 0.987 | locus YML120C, strain ndi1, hits give low values 0.975 | locus YMR125W, strain sto1, hits give low values 1.11 | locus YMR129W, hits give low values 0.998 | locus YMR205C, strain PFK2, hits give low values 0.926 | locus YNL071W, strain lat1, hits give low values 0.96 | locus YNL248C, strain rpa49, hits give low values 0.968 | locus YNL322C, strain KRE1 (second series), hits give low values 1.03 | locus YNR049C, strain mso1, hits give low values 1 | locus YOR001W, strain rrp6, hits give low values 0.917 | locus YOR080W, strain dia2, hits give low values 1 | locus YOR265W, strain rbl2, hits give low values 0.968 | locus YOR290C, strain snf2, hits give low values 0.888 | locus YPL078C, strain atp4, hits give low values 0.927 | locus YPL106C, strain sse1, hits give low values 0.935 | locus YPL240C, strain hsp82, hits give low values 0.972
